Assay outcomes as filed in PubChem.
KCNH2 3.1 block: qHTS for Inhibitors of KCHN2 3.1: Mutant qHTS; Potassium voltage-gated channel subfamily H member 2, brain isoform KCNH2 3.1 (human); U2OS KCNH2 3.1, thallium flux FluxOr; hits give low values; activity change, % (tested at about 1.8 µM); hit rate 0.95% among 340,000; AID 720553, 2013;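 active means maximum activity change below -70%; inconclusive means maximum activity change from -70% to -50%; inactive means maximum activity change above -50%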;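 further: thallium influx rate constant from kinetic fluorescence after stimulation buffer; on the % scale 0 is the no-effect control and ±100 the full control effect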
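Steps: virus added to U2OS suspension (4 h, RT, dark); medium with 10% FBS added, cells plated, 37 C overnight; FluxOr/Red40 loading buffer 45 min RT; stimulation buffer, 2 min kinetic read; rate constant normalized.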
GLP1R inv ag: qHTS of GLP-1 Receptor Inverse Agonists (Inhibition Mode); Glucagon-like peptide 1 receptor (Homo sapiens), P43220; HEK293 GLP-1R CRE-luciferase, luminescence, 24 h; GLP-1R form is constitutively active; Potency, µM (series often up to 38.3 µM), without a hit: at the top dose activity change, negative = inhibition, usual class: inhibitors; hit rate 1.6% among 410,000; further: potency means the concentration at half of the fitted maximal effect; on the % scale 0 is the no-effect control and ±100 the full control effect; nearly all actives have a fitted effect of over 55% in size
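Constitutively active GLP-1R drives a cAMP-responsive luciferase in stably transfected HEK293 cells; test compounds are added after overnight (12 h) attachment and left 24 hr, and signal loss in luminescence marks inhibition.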
GLP-1R agonist: qHTS of GLP-1 Receptor Agonists. Glucagon-like peptide 1 receptor (Homo sapiens), P43220. hit rate 0.007% among 380,000. AID 624172, 2012. HEK293 GLP-1R CRE-luciferase, luminescence, 4-6 h; cells express a hypersensitive GLP-1R form. Potency, µM (series often up to 45.6 µM), inactives show top-dose activation, usual class: activators; further: potency means the concentration at half of the fitted maximal effect; % of control where 0% means no effect
HEK293 tox: qHTS of GLP-1 Receptor Inverse Agonists: Cytotox Screen | Potency, µM (highest dose often 38.3 µM), without a hit: top-dose activity change, negative = inhibition, most hits filed as inhibitors | HEK293 cAMP-luciferase reporter cells, luminescence, 24 h | hit rate 0.13% among 410,000 | AID 624418, 2012;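 further: loss of luciferase light is scored as toxicity; potency means the concentration at half of the fitted maximal effect; on the % scale 0 is the no-effect control and ±100 the full control effect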
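MLSMR compounds, 24 hr on cells at 37 deg C/5% CO2; luminescence after luciferase reagent (12 min RT). Inhibition counted as the undesired cytotoxic outcome.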
hERG WT inh: qHTS for Inhibitors of KCHN2 3.1: Wildtype qHTS | Voltage-gated inwardly rectifying potassium channel KCNH2 (Homo sapiens), Q12809 | U2OS, BacMam KCNH2, thallium flux FluxOr; hits give low values | activity change, % at 1.84 µM | hit rate 0.37% among 340,000 | AID 720551, 2013;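 active means maximum activity change below -70%; inconclusive means maximum activity change between -70% and -50%; inactive means maximum activity change above -50%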; further: on the % scale 0 is the no-effect control and ±100 the full control effect
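U2OS cells were transduced with wild-type KCNH2 virus (2.03 x 10^8 / mL) for 4 h at room temperature, then cultured overnight at 37 C. Thallium flux was read with FluxOr dye. Rate constants were normalized to DMSO controls.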
GLS inhibitor: qHTS for Inhibitors of Glutaminase (GLS) | GLS enzymatic activity, qHTS titration | Potency, µM (doses to about 45.5 µM), inactives show top-dose activity change, negative = inhibition, hits mostly inhibitors | Glutaminase kidney isoform, mitochondrial (Homo sapiens), O94925 | AID 624170, 2012 | hit rate 0.21% among 410,000; further: potency means the concentration at half of the fitted maximal effect; on the % scale 0 is the no-effect control and ±100 the full control effect
Target sequence (O94925 whole entry, looked up, canonical isoform): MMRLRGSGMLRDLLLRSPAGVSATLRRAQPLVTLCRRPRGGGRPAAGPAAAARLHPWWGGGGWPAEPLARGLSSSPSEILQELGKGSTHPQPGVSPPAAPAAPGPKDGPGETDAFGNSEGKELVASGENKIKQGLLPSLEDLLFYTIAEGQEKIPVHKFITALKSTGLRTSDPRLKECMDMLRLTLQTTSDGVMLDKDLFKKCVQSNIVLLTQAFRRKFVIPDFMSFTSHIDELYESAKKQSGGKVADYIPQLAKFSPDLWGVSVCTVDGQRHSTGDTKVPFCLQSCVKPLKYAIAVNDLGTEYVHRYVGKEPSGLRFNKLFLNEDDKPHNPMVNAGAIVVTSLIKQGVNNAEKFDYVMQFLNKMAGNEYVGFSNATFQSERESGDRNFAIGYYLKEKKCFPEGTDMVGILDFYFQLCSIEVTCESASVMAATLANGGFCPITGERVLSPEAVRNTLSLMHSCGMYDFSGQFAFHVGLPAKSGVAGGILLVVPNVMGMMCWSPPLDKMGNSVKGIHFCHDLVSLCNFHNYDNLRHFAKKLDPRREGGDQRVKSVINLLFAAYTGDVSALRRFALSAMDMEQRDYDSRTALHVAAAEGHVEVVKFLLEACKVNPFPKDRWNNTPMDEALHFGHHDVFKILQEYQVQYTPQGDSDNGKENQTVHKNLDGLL
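Human kidney-isoform GLS in 45 mM KH2PO4 pH 8.2, 0.02% Tween-20, with compound, started with 1mM L-Glutamine (added stock). Glutamate oxidase/HRP/Amplex red coupled fluorescence read at start and after 30 min at RT.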
An asterisk follows results filed as active; ? = inconclusive; . = not tested or not shown; [ ] = dose if it differs, or a comment. Only some compounds are listed: those with a hit (about 2.8% of all), similar ones and a draw of the others. Unless noted, the call rests on the fitted dose curve; in most records, active means well fitted curve in the direction sought with a large enough effect; inconclusive means small, poorly fitted or top-dose-only effect, or another doubt; inactive means no such curve, though single readings can be large; an effect the other way counts as inactive or inconclusive.

SMILES | KCNH2 3.1 block | GLP1R inv ag | GLP-1R agonist | HEK293 tox | hERG WT inh | GLS inhibitor
O=C(OCC#CCSc1nnc(-c2cccc3ccccc23)o1)c1cccc2[nH]ccc12 | . | . | 9% | . | . | -1%
O=C(Nc1ccc(N2CCN(C(=O)c3ccccc3)CC2)cc1)c1cccs1 | -177* | -18% | 4% | -20% | -136* | 22%
O=C(Nc1ccccc1)c1ccccc1OCc1ccc(F)cc1 | 7 | -26% | 13% | 9% | -6 | -1%
Nc1c(NC/C=C\COc2cc(CN3CCCCC3)ccn2)c(=O)c1=O | . | . | 4% | . | . | 29%
Cc1nn(CC(=O)Nc2ccc(Br)cc2F)c(=O)c2cccn12 | 20 | 8% | -4% | 0% | 11 | -1%
O=S(=O)(c1ccccc1)N1CCNc2ccccc21 | -122* | -2% | 11% | 5% | 0 | ?
CCN(CC)S(=O)(=O)c1ccc2c(c1)N(CC(=O)Nc1c(C)cc(C)cc1C)C(=O)CS2 | . | -23% | . | 0% | . | 5%
CC1CCCC(C)N1/N=C/c1ccc(O)c(O)c1 (configuration not stated) | 6 | 32% | -1% | -8% | -3 | -7%
C[N+]1(C)[C@@H]2CC(OC(=O)C(O)(c3cccs3)c3cccs3)C[C@H]1[C@@H]1O[C@@H]12 (some centres not stated) | . | . | -2% | . | . | -2%
COc1ccc(C(=O)N2CCC(C(=O)c3ccc(F)cc3)CC2)cc1 | -39 | -26% | 6% | -4% | 27 | -1%
O=C(NC1CCCC1)C(c1ccsc1)N(C(=O)Cc1cccs1)c1cccc(F)c1 (configuration not stated) | 6 | 0% | -3% | -15% | 5 | -3%
CCn1cc(CN2CCC(n3nccc3NC(=O)CCCc3ccccc3)CC2)cn1 | -35 | 3% | 13% | -5% | 17 | 7%
COc1ccccc1CN(CC(=O)NCc1ccc(F)cc1)C(=O)c1csnn1 | -82* | -4% | 15% | -2% | -1 | 7%
CCOC(=O)c1ccc(N2CCN(c3ccccc3OC)CC2)c(NC(=O)Nc2ccc(CC)cc2)c1 | . | 2% | . | -5% | . | 2%
Cc1ccc2occ(CC(=O)N(Cc3ccc(C(C)C)cc3)C3CCS(=O)(=O)C3)c2c1 (configuration not stated) | . | ? | . | -14% | . | 1%
O=C(O)c1ccccc1-c1ccc(/C=c2\sc3nc4cc(Br)cnc4n3c2=O)o1 | 8 | 0% | -9% | 3% | -8 | 13µM*
Cc1ccccc1-n1ncc2c(SCC(=O)NCc3cccs3)ncnc21 | -3 | 10µM* | 1% | ? | -5 | 1%
Fc1ccc(C(c2nnnn2CCc2ccccc2)N2CCCc3ccccc32)cc1 (configuration not stated) | -40 | 2.8µM* | -4% | -8% | 1 | 1%
COc1cc(/C=C2\SC(c3ccccc3)=NC2=O)cc(Cl)c1O | 3 | -6% | -1% | 18% | 1 | 8.9µM*
O=C(CSc1nncc2ccccc12)Nc1ccc(C(=O)O)cc1 | 16 | 0% | -6% | 2% | 0 | 1%
O=C(CSc1nc2c(cnn2-c2ccc(F)cc2)c(=O)[nH]1)Nc1ccc(Br)cc1 | . | 10% | . | -9% | . | 7.9µM*
Cc1ccc(-c2cc(C(=O)N3CCOCC3)no2)cc1 | 2 | 3.2µM* | -6% | 5% | -11 | -7%
COc1ccccc1C(=O)NCC[N+](C)(C)C | . | 10% | -3% | -1% | . | -10%
CSc1ccccc1C(=O)C1CCCN(Cc2c(C)n(C)n(-c3ccccc3)c2=O)C1 (configuration not stated) | -188* | ? | 6% | -11% | -150* | -6%
CN(Cc1ccno1)Cc1cn(Cc2ccccc2)nc1-c1ccc2c(c1)OCO2 | -95* | 0% | 7% | 1% | -14 | 9%
SMILES | KCNH2 3.1 block | GLP1R inv ag | GLP-1R agonist | HEK293 tox | hERG WT inh | GLS inhibitor
Cc1c(Cl)cccc1NC(=O)c1cc(-c2ccccc2O)n[nH]1 | -103* | ? | -33% | -21% | -22 | 13%
Cc1cccc2nc(-c3ccccc3)nc(N3CCC(O)(c4ccc(Cl)cc4)CC3)c12 | -3 | 3.5µM* | -12% | -3% | 6 | 7%
CCNc1nc(NCC)nc(OCCOC(=O)c2ccccc2)n1 | -9 | 10% | 8% | -1% | -5 | -6%
CCCCNC(=O)c1c(CSc2ccc(Cl)cc2)noc1C(=O)NCc1ccccc1 | -11 | ? | 7% | -1% | -5 | -3%
Cc1ccc(CN(C(=O)COc2cccc(Cl)c2)c2ccccn2)o1 | . | ? | . | -4% | . | 3%
Cc1cccc(CN2C(=O)N/C(=C/c3ccc(C)s3)C2=O)c1 | 3 | ? | -9% | -5% | -6 | 10%
O=C(CN1c2ccccc2Sc2ccccc21)NNC(=S)Nc1ccc(Cl)cc1Cl | -21 | -3% | -30% | 0% | -18 | 11%
COc1ccccc1Nc1n[nH]c(=S)s1 | 13 | 18% | 1% | 4% | 2 | 10µM*
Cc1noc(C)c1S(=O)(=O)N(CC(=O)Nc1ccc(C(F)(F)F)cc1)c1ccc(C(C)C)cc1 | . | -19% | 0% | -9% | . | -12%
Cc1ccc(C)c(CN2CCCN(Cc3ccc(F)cc3)S2(=O)=O)c1 | . | ? | . | 1% | . | 5%
COc1cc(SC)ccc1C(=O)N(CC(=O)Nc1ccccc1Br)Cc1ccco1 | 16 | 10µM* | 16% | 0% | 8 | -6%
FC(F)OC(Cl)C(F)(F)F (configuration not stated) | . | . | -1% | . | . | 0%
Cc1cc(C)cc(NC(=O)Nc2cc(-c3ccccc3)nn2C)c1 | -10 | 8.9µM* | 22% | -15% | 3 | 9%
